Five compounds from PubChem BioAssay can be followed below.

Calls of active or inactive are those of the source.

Test [1] deals with PRMT1 (protein arginine N-methyltransferase 1). The test can be described thus: PRMT1 binders on small-molecule microarrays, primary screen, biochemical, small-molecule microarray, 635 nm fluorescence (AID 1088).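 Also: binding of Prmt1 protein to compounds spotted on small-molecule microarray slides.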 As to conditions: small-molecule microarray binding, higher = more signal.
Test [2] can be described thus: yeast growth modulation, basal conditions, primary screen, YJM789 clinical isolate, OD600, 24 h (AID 1089).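 Also: growth of clinical yeast isolate S. cerevisiae YJM 789 seeded 1000 cells per well; test concentration not given here.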 Conditions: S. cerevisiae YJM789 growth, higher = more signal, called active from +8 up or from −8 down.
Test [3] in a line: fission yeast growth modulation, primary screen, strain 972, OD600, 24 h, no modulator (AID 1090).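 Also: basal condition with compound alone and no growth modifier present; test concentration not given here.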 Conditions: S. pombe 972 growth, higher = more signal, called active from +8 up or from −8 down.
Test [4] is described as follows: S. cerevisiae growth modulation with rapamycin, primary screen, strain BY4716, OD600, 96 h (AID 1091). Also: test concentration not given here. As to conditions: higher = more signal, called active from +8 up or from −8 down.
Test [5] deals with Torsin-1A-interacting protein 2 (Homo sapiens) (UniProt Q8NFQ8). The test can be described thus: LULL1 binders on small-molecule microarray, primary screen, cell lysate, human LULL1 lysate, 635/667 nm fluorescence (AID 1092).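 Also: probe is lysate of COS7 cells overexpressing human LULL1; score merges per-feature 667 nm fluorescence with signal-to-noise.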 Conditions: hLULL1 lysate binding, 635 nm fluorescence, higher = more signal.
The nature of test [6]: E. coli growth modulation, two-sided OD650, primary screen, E. coli filamentation project, strain DRC41, 24 h (AID 1093).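 Also: MC1000 strain lacking acrAB efflux and sulA so SOS filamentation is blocked; test concentration not given here.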 Conditions: OD650, 24 h, higher = more signal, called active from +8 up or from −8 down.
The nature of test [7]: small-molecule microarray binders of probe aLefty2, primary screen, biochemical, biotinylated probe, 635/667 nm fluorescence (AID 1094).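 Also: score merges spot fluorescence near 667 nm with spot signal-to-noise ratio.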 As to conditions: higher = more signal.
For test [8], the system named is Noggin (protein binding on small-molecule microarray). The experiment in a line: Noggin binders on small-molecule microarray, primary screen, biochemical, 635/667 nm fluorescence (AID 1095).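 Also: score merges 667 nm feature fluorescence with signal to noise over triplicate slides.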 Conditions: 635 nm fluorescence, higher = more signal.
Test [9] addresses Neurogenic locus notch homolog protein 3 (Homo sapiens) (UniProt Q9UM47). The experiment in a line: NOTCH3 binders on small-molecule microarray, primary screen, biochemical, 635/667 nm fluorescence (AID 1096). Conditions: NOTCH3 binding, 635 nm fluorescence, higher = more signal.
A short description of test [10]: small-molecule microarray binders of probe aEGFR, primary screen, biochemical, biotinylated probe, 635/667 nm fluorescence (AID 1097).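 Also: probe is a biotinylated anti-EGFR antibody binding compounds printed on slides; score combines fluorescence near 667 nm and signal to noise of each spot.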 As to conditions: higher = more signal.
Test [11] concerns Plasmodium falciparum Sir2 (PF13_0152, Sir2A). The experiment in a line: pfSir2 binders on small-molecule microarrays, primary screen, biochemical, small-molecule microarray, 635 nm fluorescence (AID 1098).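 Also: score merges spot fluorescence intensity with its signal-to-noise ratio.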 Conditions: small-molecule microarray binding, fluorescence 635 nm; higher = more signal.
A short description of test [12]: small-molecule microarray binders of probe aDKK1, primary screen, biochemical, biotinylated probe, 635/667 nm fluorescence (AID 1099).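 Also: score merges 667nm spot fluorescence with signal to noise across triplicate slides; reference of the scale not given here.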 Conditions: higher = more signal.
Test [13] is described as follows: small-molecule microarray binders of probe aCHRDL2, primary screen, biochemical, biotinylated probe, 635/667 nm fluorescence (AID 1100). As to conditions: higher = more signal.
The nature of test [14]: splicing luciferase reporter signal modulators, primary screen, spliceosome inhibition project, cell-based, HEK293, splice +/- reporter (AID 1101).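 Also: HEK293 cells carrying a splicing-competent luciferase reporter gene; test concentration not given here.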 As to conditions: luminescence, 24 h, higher = more signal, called active from +8 up or from −8 down. Background: Reporter assays use an easily measured gene product as a stand-in for the process of interest.
Test [15] deals with Fibroblast growth factor 10 (Homo sapiens) (UniProt O15520). The experiment in a line: FGF10 binders on small-molecule microarrays, primary screen, biochemical, small-molecule microarray, 635 nm fluorescence (AID 1102). As to conditions: FGF10 binding, fluorescence 635 nm, higher = more signal.
Test [16] deals with glycogen synthase kinase-3 (GSK3A per assay name; protocol says GSK3B). The test can be described thus: GSK3 binders on small-molecule microarrays, primary screen, biochemical, small-molecule microarray, 635 nm fluorescence, GSK3A (AID 1103). Also: the record names both GSK3A and GSK3B. Conditions: small-molecule microarray binding, fluorescence 635 nm; higher = more signal.
The target in test [17] is Epidermal growth factor receptor (Homo sapiens) (UniProt P00533). The test can be described thus: EGFR binders on small-molecule microarrays, primary screen, biochemical, small-molecule microarray, 635 nm fluorescence (AID 1104).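 Also: score merges 667 nm emission intensity with spot signal to noise over triplicate slides.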 Conditions: EGFR binding, higher = more signal.
The target in test [18] is Follistatin-related protein 3 (Homo sapiens) (UniProt O95633). The experiment in a line: FSTL3 binders on small-molecule microarrays, primary screen, biochemical, small-molecule microarray, 635 nm fluorescence (AID 1105).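 Also: score merges emission near 667 nm and signal to noise per printed spot across three slides.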 As to conditions: FSTL3 binding, higher = more signal.
Test [19] addresses Dickkopf-related protein 1 (Homo sapiens) (UniProt O94907). The test can be described thus: DKK1 binders on small-molecule microarrays, primary screen, biochemical, small-molecule microarray, 635 nm fluorescence scan (AID 1106).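 Also: score merges emission near 667 nm with signal to noise over three replicate slides.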 Conditions: DKK1 binding, higher = more signal.
In test [20] the test system is Inhibin beta A chain (activin A). The test can be described thus: INHBA (activin A) binders on microarrays, primary screen, biochemical, small-molecule microarray, 635 nm fluorescence scan (AID 1107).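 Also: mouse activin A protein probed at 4.33 µg/mL on printed slides; score merges bound-protein fluorescence near 667 nm with spot signal-to-noise.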 Conditions: small-molecule microarray binding, higher = more signal.

Sequence of Dickkopf-related protein 1 (Homo sapiens) (O94907 whole entry, looked up): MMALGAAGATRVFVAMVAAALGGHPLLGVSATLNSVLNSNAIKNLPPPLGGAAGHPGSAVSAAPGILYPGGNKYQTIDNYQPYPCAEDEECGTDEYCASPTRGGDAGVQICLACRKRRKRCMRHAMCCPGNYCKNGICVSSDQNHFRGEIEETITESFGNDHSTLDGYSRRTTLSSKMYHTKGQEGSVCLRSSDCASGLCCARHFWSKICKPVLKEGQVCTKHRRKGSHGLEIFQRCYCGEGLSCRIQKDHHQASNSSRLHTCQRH
Sequence of Torsin-1A-interacting protein 2 (Homo sapiens) (Q8NFQ8 whole entry, looked up): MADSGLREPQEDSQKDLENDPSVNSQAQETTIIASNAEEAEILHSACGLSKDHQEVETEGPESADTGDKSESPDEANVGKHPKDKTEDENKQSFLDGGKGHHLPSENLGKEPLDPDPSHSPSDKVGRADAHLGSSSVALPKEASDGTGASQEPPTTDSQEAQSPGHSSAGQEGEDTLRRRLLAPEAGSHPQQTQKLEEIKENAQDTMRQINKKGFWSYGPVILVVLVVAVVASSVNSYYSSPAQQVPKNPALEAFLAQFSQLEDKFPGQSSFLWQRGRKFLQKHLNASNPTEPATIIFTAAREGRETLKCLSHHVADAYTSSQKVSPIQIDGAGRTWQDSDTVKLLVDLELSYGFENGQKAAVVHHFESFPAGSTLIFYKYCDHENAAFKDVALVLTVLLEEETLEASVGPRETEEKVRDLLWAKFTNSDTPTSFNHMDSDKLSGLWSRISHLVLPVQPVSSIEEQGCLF
Sequence of Epidermal growth factor receptor (Homo sapiens) (P00533 whole entry, looked up): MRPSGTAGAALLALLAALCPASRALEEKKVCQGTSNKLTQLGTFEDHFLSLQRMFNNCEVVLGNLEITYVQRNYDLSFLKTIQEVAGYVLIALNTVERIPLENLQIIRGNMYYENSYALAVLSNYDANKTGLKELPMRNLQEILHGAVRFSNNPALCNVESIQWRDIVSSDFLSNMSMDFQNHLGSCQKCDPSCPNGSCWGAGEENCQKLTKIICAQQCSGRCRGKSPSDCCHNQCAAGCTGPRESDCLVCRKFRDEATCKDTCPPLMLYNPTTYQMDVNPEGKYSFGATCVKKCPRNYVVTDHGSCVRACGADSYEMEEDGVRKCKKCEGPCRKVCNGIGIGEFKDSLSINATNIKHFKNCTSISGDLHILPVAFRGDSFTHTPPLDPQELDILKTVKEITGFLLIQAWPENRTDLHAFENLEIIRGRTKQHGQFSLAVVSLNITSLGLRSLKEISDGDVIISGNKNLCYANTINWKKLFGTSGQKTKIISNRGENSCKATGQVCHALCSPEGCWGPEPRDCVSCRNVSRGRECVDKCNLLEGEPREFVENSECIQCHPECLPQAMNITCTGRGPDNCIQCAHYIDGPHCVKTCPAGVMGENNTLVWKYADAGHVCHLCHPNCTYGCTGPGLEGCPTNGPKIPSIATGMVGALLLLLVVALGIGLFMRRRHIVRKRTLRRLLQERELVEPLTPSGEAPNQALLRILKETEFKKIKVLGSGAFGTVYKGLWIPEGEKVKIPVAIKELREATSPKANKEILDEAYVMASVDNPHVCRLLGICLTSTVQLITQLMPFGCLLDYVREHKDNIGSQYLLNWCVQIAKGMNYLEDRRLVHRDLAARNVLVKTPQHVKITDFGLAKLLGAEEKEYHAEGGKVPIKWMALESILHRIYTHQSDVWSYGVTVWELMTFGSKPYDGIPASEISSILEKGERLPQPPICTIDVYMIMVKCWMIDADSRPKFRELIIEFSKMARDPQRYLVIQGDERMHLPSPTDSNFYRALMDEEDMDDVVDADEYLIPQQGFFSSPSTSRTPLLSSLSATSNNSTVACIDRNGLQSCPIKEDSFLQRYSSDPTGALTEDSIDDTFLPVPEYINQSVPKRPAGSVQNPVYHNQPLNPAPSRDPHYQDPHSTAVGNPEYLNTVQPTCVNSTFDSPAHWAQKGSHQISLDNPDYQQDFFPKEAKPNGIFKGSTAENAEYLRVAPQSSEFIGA
Sequence of Fibroblast growth factor 10 (Homo sapiens) (O15520 whole entry, looked up): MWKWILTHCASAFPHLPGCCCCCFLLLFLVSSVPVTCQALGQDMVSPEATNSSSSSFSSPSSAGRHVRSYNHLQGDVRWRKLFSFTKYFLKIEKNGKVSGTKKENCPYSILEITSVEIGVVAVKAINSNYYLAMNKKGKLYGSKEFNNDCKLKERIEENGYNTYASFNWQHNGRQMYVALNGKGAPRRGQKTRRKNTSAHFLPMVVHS
Sequence of Follistatin-related protein 3 (Homo sapiens) (O95633 whole entry, looked up): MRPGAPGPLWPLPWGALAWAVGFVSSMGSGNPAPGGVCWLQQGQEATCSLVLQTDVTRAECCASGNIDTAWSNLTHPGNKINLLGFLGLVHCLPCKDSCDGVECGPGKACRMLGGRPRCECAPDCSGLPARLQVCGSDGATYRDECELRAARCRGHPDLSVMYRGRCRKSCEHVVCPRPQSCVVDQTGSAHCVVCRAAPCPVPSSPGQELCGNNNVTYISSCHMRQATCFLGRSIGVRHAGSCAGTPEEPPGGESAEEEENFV
Sequence of Neurogenic locus notch homolog protein 3 (Homo sapiens) (Q9UM47 whole entry, looked up): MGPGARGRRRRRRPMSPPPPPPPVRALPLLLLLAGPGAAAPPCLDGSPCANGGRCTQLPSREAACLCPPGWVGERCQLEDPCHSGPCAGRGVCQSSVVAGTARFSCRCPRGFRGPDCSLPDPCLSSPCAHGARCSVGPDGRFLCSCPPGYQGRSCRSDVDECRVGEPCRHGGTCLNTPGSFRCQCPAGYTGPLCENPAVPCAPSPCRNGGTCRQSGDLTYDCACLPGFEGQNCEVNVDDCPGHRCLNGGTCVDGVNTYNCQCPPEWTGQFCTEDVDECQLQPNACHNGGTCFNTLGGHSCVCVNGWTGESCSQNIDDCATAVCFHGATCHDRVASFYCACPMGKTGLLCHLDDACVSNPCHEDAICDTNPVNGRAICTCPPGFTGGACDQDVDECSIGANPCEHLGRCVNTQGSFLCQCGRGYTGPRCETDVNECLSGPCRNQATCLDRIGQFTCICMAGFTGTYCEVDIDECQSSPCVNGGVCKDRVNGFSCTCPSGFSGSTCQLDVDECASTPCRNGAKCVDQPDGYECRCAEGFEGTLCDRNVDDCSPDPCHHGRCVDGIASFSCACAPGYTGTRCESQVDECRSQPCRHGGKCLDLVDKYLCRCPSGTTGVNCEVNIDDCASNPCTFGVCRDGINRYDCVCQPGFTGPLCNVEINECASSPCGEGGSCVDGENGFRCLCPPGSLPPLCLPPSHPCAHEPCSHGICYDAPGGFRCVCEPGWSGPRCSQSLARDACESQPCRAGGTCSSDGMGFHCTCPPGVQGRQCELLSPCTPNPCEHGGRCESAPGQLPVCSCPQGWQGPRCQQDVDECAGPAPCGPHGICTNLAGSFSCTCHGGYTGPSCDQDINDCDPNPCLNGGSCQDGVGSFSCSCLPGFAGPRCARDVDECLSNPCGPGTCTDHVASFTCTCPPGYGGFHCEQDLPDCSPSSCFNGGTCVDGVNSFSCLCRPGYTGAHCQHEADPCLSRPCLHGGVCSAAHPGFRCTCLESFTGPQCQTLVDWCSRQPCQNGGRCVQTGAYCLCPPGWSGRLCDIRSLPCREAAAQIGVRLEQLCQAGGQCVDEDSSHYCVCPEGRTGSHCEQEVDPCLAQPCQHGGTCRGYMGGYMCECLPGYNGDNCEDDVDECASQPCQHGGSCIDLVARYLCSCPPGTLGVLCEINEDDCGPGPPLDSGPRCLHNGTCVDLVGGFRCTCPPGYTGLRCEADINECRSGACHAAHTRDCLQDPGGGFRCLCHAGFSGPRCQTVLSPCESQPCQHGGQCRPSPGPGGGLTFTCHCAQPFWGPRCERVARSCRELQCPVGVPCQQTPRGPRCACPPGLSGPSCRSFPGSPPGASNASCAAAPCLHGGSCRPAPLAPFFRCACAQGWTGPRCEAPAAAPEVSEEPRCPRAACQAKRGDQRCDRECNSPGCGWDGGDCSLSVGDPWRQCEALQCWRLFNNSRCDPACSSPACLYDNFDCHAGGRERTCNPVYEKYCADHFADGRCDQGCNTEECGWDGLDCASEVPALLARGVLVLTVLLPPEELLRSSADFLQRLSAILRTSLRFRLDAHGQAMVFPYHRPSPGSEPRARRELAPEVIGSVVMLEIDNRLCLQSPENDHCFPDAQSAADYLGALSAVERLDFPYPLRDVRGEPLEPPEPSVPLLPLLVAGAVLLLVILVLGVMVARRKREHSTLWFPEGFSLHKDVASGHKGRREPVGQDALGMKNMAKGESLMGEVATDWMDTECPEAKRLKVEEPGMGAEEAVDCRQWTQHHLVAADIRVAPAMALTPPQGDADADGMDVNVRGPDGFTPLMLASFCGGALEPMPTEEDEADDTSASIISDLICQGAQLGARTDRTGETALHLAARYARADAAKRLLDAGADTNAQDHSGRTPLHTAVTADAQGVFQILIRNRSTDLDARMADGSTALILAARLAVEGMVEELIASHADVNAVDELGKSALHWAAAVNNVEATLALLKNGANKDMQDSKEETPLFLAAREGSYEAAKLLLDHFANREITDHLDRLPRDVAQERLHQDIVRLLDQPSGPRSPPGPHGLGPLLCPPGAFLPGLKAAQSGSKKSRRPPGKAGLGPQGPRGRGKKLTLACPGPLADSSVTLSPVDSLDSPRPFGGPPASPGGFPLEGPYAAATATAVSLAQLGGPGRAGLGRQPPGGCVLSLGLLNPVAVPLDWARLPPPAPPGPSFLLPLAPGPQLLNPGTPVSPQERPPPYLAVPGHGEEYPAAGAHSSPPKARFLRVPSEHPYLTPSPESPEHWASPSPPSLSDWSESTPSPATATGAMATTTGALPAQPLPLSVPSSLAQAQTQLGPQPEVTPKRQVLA

As for `CC1(C)C(=O)C(c2ccccc2)=C2CN3C(=O)N(CCc4ccccc4)C(=O)C3(Cc3ccccc3)C=C21` (stereo not given), the composite z-score was -0.377 in test [1]; 2.83 in test [5]; 0.336 in [7]; -0.264 in test [8]; 1.12 in [9]; 0.164 in test [10]. For the same compound, the composite z-score is 0.155 in test [11]; 1.06 in test [12]; 1.12 in [13]; 0.363 in test [15]; 0.182 in test [16]; -0.0726 in [17]. Also, the composite z-score in test [18] is 0.949; in [19], -1.03; in [20] it was 1.09. Besides, the z-score was 0.672 (inactive) in test [2]; 2.28 (inactive) in test [3]; 5.82 (inactive) in test [4]; -0.723 (inactive) in [6]; 0.917 (inactive) in test [14].

Turning to `CC(C)(C)OC(=O)CC[C@]1(C(=O)NCC(O)CO)N=C(c2ccc(OCCCO)cc2)O[C@H]1c1ccccc1CN=[N+]=[N-]` (stereo not given in full), the composite z-score came out at 1.06 in [1]; 3.59 in [5]; 0.716 in test [7]; 0.27 in test [8]; 1.08 in test [9]; 0.61 in test [10]. The composite z-score in [11] is 0.982; in test [12], 1.27; in test [13], 1.33; in test [15] it was 1.5; in test [16], 0.554; in [17], -0.256. For the same compound, the results for the composite z-score in test [18], in [19] and in [20] were 0.676, -0.0583 and 0.487, respectively. Also, the z-score in test [2] was -0.624 (inactive); in test [3] it was -0.867 (inactive); in [4], -0.859 (inactive); in [6], 0.301 (inactive); in [14] it was 0.121 (inactive).

Take `Oc1ccc2cc[n+](Cc3cccc(OC(F)(F)F)c3)cc2c1`: the composite z-score in test [1] was 0.488; in [5], 1.65; in test [7], -0.0541; in test [8], 1.26; in [9], 0.646; in [10], -0.0177. Further, the composite z-score in [11] was 1.36; in test [12], -0.319; in test [13] it was -0.576; in test [15] it was 0.837; in [16], -0.477; in test [17], 1.2. The composite z-score in test [18] turned out to be 1.24; in [19], 0.732; in [20], 0.826. Further, the z-score was 0.573 (inactive) in test [2]; 0.439 (inactive) in test [3]; 4.58 (inactive) in test [4]; 0.713 (inactive) in test [6]; 0.609 (inactive) in [14].

Consider `[N-]=[N+]=NCc1ccccc1C[C@]1(C(=O)NCc2ccccc2)COC(c2ccc(OCCCO)cc2)=N1`, for which the composite z-score in test [1] is 1.01; in test [5], 3.12; in test [7], -0.0438; in test [8], 0.0869; in test [9] it was -0.146; in test [10], -0.0828. In addition, the composite z-score in test [11] is 0.518; in test [12], -0.109; in [13] it was 0.681; in test [15], 0.447; in [16], 0.431; in test [17], 0.0245. Moreover, the composite z-score was -0.109 in [18], -0.874 in test [19] and 0.743 in [20]. The z-score in test [2] is 1.67 (inactive); in test [3], 0.816 (inactive); in [4], 36 (active); in test [6] it was 1.21 (inactive); in test [14], -0.426 (inactive).

On to `CCOC(=O)C1=CC[C@@H](c2cccc(Cl)c2)N(S(=O)(=O)c2ccc(C)cc2)[C@H]1c1ccc(C#N)cc1`, for which the composite z-score in [1] was 1.56; in [5], 3.18; in [7] it was -0.0018; in test [8], 0.156; in test [9], 1.05; in test [10] it was 0.191. Besides, the composite z-score came out at 1.06 in [11]; 0.855 in [12]; 0.252 in test [13]; 0.841 in test [15]; 1.32 in test [16]; 0.36 in [17]. The values for the composite z-score in test [18], in test [19] and in [20] were 1.41, 0.49 and 0.582, respectively. Moreover, the z-score in [2] is 0.914 (inactive); in test [3] it was 1.99 (inactive); in test [4], 2.58 (inactive); in test [6], -1.2 (inactive); in [14] it was -0.201 (inactive).
